Shown are actives, neighbours in structure and some others; about 0.51% of the full set was active somewhere.
FMDV antiviral – Primary qHTS Assay for Foot and Mouth Disease Virus Antivirals against NCGC Sytravon and CBC Compound Libraries: Firefly Luciferase Signal. FMDV antiviral cell assay, firefly luciferase signal. Potency, µM (highest dose often 57.5 µM), inactives show top-dose activity change, negative = inhibition, hits mostly inhibitors. 120,000 compounds, 0.23% hits; further: nearly all actives have a fitted effect of over 60% in size
FMDV RLuc – Primary qHTS Assay for Foot and Mouth Disease Virus Antivirals against NCGC Sytravon and CBC Compound Libraries: Renilla Luciferase Signal; AID 1745857, 2022; FMDV replicon cells, Renilla luciferase signal; Potency, µM (series often up to 57.5 µM), for inactives: at the highest dose activity change, negative = inhibition, actives largely listed as inhibitors; 120,000 compounds, 0.32% hits; further: nearly all actives have a fitted effect of over 55% in size
An asterisk follows results filed as active; ? = inconclusive; [ ] = another dose, or the depositor's remark. The call rests on the fitted dose curve. On the % scale 0 is the no-effect control and ±100 the full control effect; potency means the concentration at half of the fitted maximal effect.

SMILES | FMDV antiviral | FMDV RLuc
O=C(c1ccc(N2CCCN(Cc3ccccc3)C2=O)cc1)N1CCN(c2ccccc2)CC1 | ? | -13.7%
Cc1ccc(NC(=O)CSc2n[nH]c(=O)c3cc(-c4ccco4)nn23)c(Br)c1 | 32.2% | 15.4%
COC(=O)C1CN(Cc2ccc(OC)cc2)CCS(=O)(=O)N1Cc1ccc(Cl)cc1 (stereo not given) | 0.0% | 0.0%
Cc1cccc(-c2noc(-c3ccc(N4CCCC4)c([N+](=O)[O-])c3)n2)c1 | 8.91µM* | 6.8%
Cc1ccc(Cl)cc1N1CCN(C(=O)C2CCN(c3nnc(-n4c(C)ccc4C)s3)CC2)CC1 | 10µM* | ?
Cn1nc(C(=O)Nc2ccc(F)cc2F)c2ccccc2c1=O | 15.7% | 4.5%
O=C(O)C(c1c[nH]c2ccccc12)N1CCc2ccccc2C1 (stereo not given) | 0.0% | -12.4%
CCN(CC)S(=O)(=O)NCc1ccnc(N2CCN(c3ccc(F)cc3)CC2)c1 | ? | 10µM*
O=C(Nc1ccc(Cl)cc1)Nc1ccc(Cl)c(C(F)(F)F)c1 | ? | 7.08µM*
N#Cc1ccc(NCCNC(=O)C2CCCCC2)nc1 | ? | 31.6µM*
CCc1ccccc1NC(=O)NCc1ccc2c(c1)CCN2C(=O)c1ccccc1 | -21.1% | -16.2%
Cc1cccc(CN2CCCN(c3cccc(C(=O)N4CCN(c5ccccc5)CC4)c3)C2=O)c1 | ? | 10µM*
O=CN1CCN(C(C(=O)O)c2c[nH]c3cc(Br)ccc23)CC1 (stereo not given) | -16.0% | -10.9%
CC(C)CNc1oc(-c2ccco2)nc1S(=O)(=O)c1ccc2c(c1)OCCO2 | 20.5% | 352.4%
Cc1cc(C)cc(NC(=O)C2CCN(c3nnc(-n4c(C)ccc4C)s3)CC2)c1 | 22.0% | -2.9%
Cc1c(Oc2ccc(C#N)c(C#N)c2)cccc1Oc1ccc(C#N)c(C#N)c1 | 2.24µM* | 2.51µM*
O=C(Nc1ccc(Oc2ccccc2)cc1)c1cccc(CN2CCCC2=O)c1 | ? | 7.94µM*
CCOC(=O)C(=O)Nc1c(C(=O)Nc2ccc(F)cc2)oc2ccccc12 | 27.4% | -5.5%
CC(=O)c1c(C)[nH]c(C(=O)CSc2ccc(Br)cc2)c1C | 48.1% | -18.4%
CCOc1ccc2nc(NC(=O)CS(=O)(=O)c3ccc(Cl)cc3)sc2c1 | 8.91µM* | ?
COc1cc(CN(C(=O)c2cccc(Cl)c2)c2ccccn2)cc(OC)c1OC | ? | 65.5%
CC(=O)Oc1ccc2c(-c3ccc(F)cc3)noc2c1 | 235.3% | 11.1%
CC(C)c1ccc(NC(=O)Cn2c(=O)oc3cc(S(=O)(=O)N4CCCC4)ccc32)cc1 | 6.31µM* | ?
CNC(=O)c1ccccc1OCc1coc(-c2ccc(OC)cc2)n1 | -11.2% | ?
O=C(CCc1nnc2ccc(NCc3ccco3)nn12)Nc1ccc2c(c1)OCO2 | 39.9% | 14.4%
SMILES | FMDV antiviral | FMDV RLuc
O=C(CN1CCCc2c(F)cc(F)cc21)Nc1cccc2nsnc12 | -20.8% | -18.7%
Cc1ccccc1NC(=O)Cn1nnc(C(=O)NCc2cccs2)c1N | 99.9% | 56.0%
Cc1[nH]c2ccc(C(=O)N(Cc3ccc(F)cc3)C3CC3)cc2c1C | -22.8% | 0.0%
COc1cc(CN(C(=O)c2ccc(OC(C)C)cc2)c2ccccn2)cc(OC)c1OC | ? | 10µM*
Cc1ccccc1CNc1ncnc2ccccc12 | 11.2µM* | ?
Cc1cc2oc(=O)cc(CSc3nncn3C)c2cc1C(C)C | 5.4% | 15.0%
CCCn1nc(C(=O)N2CCN(c3ccccc3)CC2)c2ccccc2c1=O | 8.0% | 20.3%
On1nnc2c1ccc1nnn(O)c12 | 10.2% | 20.9%
C=CCNc1nc2c(c(=O)n(C)c(=O)n2C)n1Cc1ccccc1Cl | -13.6% | -19.0%
Cc1nc(-c2ccc(CCNC(=O)c3nccnc3N)s2)cs1 | 26.4% | ?
COc1cc(CN2CCc3nc(N4CCN(c5ncccn5)CC4)ncc3C2)cc(OC)c1OC | ? | 7.08µM*
COc1ccc(NC(=O)c2ccc(NC(=O)N3CCSc4ncccc43)cc2)cc1 | 2.5% | 5.3%
O=C(Nc1nc(C23CC4CC(CC(C4)C2)C3)cs1)c1ccncc1 | 14.1µM* | 8.91µM*
Cc1ccc(-n2nnnc2Sc2nnnn2-c2ccccc2)c(C)c1 | ? | 25.1µM*
CCOC(=O)c1ccc(NC(=O)c2cnn3c(=O)c4c(n(CC)c23)CCN(Cc2ccc(OC)cc2)C4)cc1 | -14.7% | 7.8%
C=CCn1c(C(=O)NCCCOCC)cc2cc(S(=O)(=O)N(C)C)ccc21 | 8.1% | 1.1%
Cc1ccc(C(CNC(=O)c2oc3ccc(F)cc3c2C)N(C)C)o1 (stereo not given) | 1.3% | -18.0%
Cc1ccc(C2C(C#N)=C(SCC(=O)Nc3cccc(C)c3C)NC3=C2C(=O)CCC3)o1 (stereo not given) | -11.5% | 49.1%
O=C(/C=C/N1CCC(CCCC2CCN(/C=C/C(=O)C(F)(F)F)CC2)CC1)C(F)(F)F | ? | 10µM*
Cc1oc(-c2cccc(Cl)c2)nc1CNC(=O)Nc1ccccc1Cl | 5.3% | 1.5%
CCN(CC)C(=O)c1cccnc1-c1nc2ccccc2s1 | 15.0% | 12.9%
CC(C)c1nnc2ccc(SCC(=O)O)nn12 | -10.7% | -14.8%
Cc1cc(NCc2ccccc2Cl)n2cnnc2n1 | ? | 15.8µM*
CCS(=O)(=O)N1CCC(C(=O)N2CCN(c3cc(Cl)ccc3C)CC2)CC1 | -19.2% | -25.1%
CC(C)(C)OC(=O)N/N=C/c1ccc(Cl)c(Cl)c1 | 178.6% | 16.9%
SMILES | FMDV antiviral | FMDV RLuc
CCOc1ccc2ccccc2c1C=O | 18.3% | -3.7%
COc1ccc(-c2nsc(NC(=O)COc3ccccc3OC)n2)cc1 | 10.9% | -4.1%
CC(C)(C)c1cc(-c2nc3ccccc3[nH]2)n[nH]1 | 2.82µM* | 7.9%
Cc1c(Cl)cccc1NC(=O)COC(=O)c1ccc2ccccc2n1 | -5.5% | -11.3%
CCOC(=O)c1ccc(Oc2nc(C)nc3c2oc2ccccc23)cc1 | 17.2% | -11.5%
Cc1c(C)c2ccc(OCC(=O)NCCc3ccc(S(N)(=O)=O)cc3)cc2oc1=O | 3.1% | -0.3%
Cc1nc2ccccc2c(=O)n1-c1ccc(NC(=O)c2ccc([N+](=O)[O-])cc2)cc1 | ? | 2.82µM*
Cc1cc(C)cc(Oc2ccc(C#N)c(C#N)c2)c1 | 0.0% | 21.2%
CCn1c(NCc2ccccc2)nc2c1c(=O)n(C)c(=O)n2C | -9.6% | -5.0%
Cc1ccccc1NC(=O)c1sc2nc3c(cc2c1N)CN(Cc1ccccc1)CC3 | 3.8% | ?
O=[N+]([O-])c1ccc(C(=C(c2ccccc2)c2ccccc2)c2ccc([N+](=O)[O-])cc2)cc1 | 2.51µM* | 3.16µM*
O=S(=O)(c1cccc(F)c1)N1CCC(Oc2ccc(-n3cnnn3)cc2)CC1 | 22.4µM* | ?
N#Cc1ccc(NCCNC(=O)Nc2ccccc2)nc1 | 0.0% | -41.0%
CNC(=O)c1ccccc1OCc1coc(-c2ccccc2)n1 | ? | 10µM*
Cc1cccc(NC(=O)/C(C#N)=C/c2cc(C(C)(C)C)c(O)c(C(C)(C)C)c2)c1C | ? | 6.31µM*
COc1ccc(CCNCc2ccc(Cl)cc2)cc1 | 1.7% | 8.91µM*
COc1ccccc1OC(C)C(=O)Nc1ccc(OC)c2ncccc12 (stereo not given) | 13.9% | 17.7%
CCn1c(COc2ccccc2Cl)nnc1SCc1cc(=O)c2cc(C(N)=O)ccc2[nH]1 | -5.9% | -1.2%
C=C(C)COc1ccc2c(=O)c(Oc3ccc(OC)cc3)c(C)oc2c1 | 45.5% | 22.1%

Screening data from PubChem BioAssay.
